Records with an inconclusive call do not appear. Entries that show only a call come without a potency. Values without a mark were called inactive. The source made the active and inactive calls. Calls come from the whole dose curve.

The test is described as follows: p53 small molecule agonists, cell-based qHTS assay with human liver microsomes (AID 1963577).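 Note: p53 response element beta-lactamase reporter cells with liver microsomes plus NADPH.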 To be noted: HCT-116 p53RE-bla with human liver microsomes, ratio, 16 h; series mostly up to 66 µM. The text has this: National Center for Advancing Translational Sciences [NCATS]
Division of Preclinical Innovation [DPI]
U.S. Environmental Protection Agency [EPA]
National Institutes of Environmental Health Sciences [NIEHS]
National Toxicology Program [NTP]
U.S. Food and Drug Administration [FDA]
p53, a tumor suppressor protein, is activated following cellular insult, including DNA damage and other cellular stresses. The activation of p53 regulates cell fate by inducing DNA repair, cell cycle arrest, apoptosis, or cellular senescence. The activation of p53, therefore, is a good indicator of DNA damage and other cellular stresses. […] The activation of the reporter gene under culture conditions can be detected by fluorescence intensity.
Tox21 Assay Protocol Summary:
The p53RE-bla cells were dispensed at 4,000cells/3ul/well in 1536-well black-clear bottom plates. After the assay plates were incubated at 37 C, 5% CO2 incubator for 5 hours, 23 nL of compounds dissolved in DMSO, positive controls or DMSO only was transferred to the assay plate. Following compound addition, 3 uL of human liver microsomes (XenoTech, Kansas City, KS) at final concentration of 0.5 mg/mL and 1uL of Beta-Nicotinamide adenine dinucleotide 2-phosphate (NADPH) at final concentration of 0.5 mg/mL were transferred to the assay plate. The plates were incubated at 37 C for 16 hours. 1 uL of LiveBLAzer detection mixture was added to each well and the plates were incubated at room temperature in the dark for 2 h.
Background: Quantitative high-throughput screening tests each substance at several concentrations.
As for `COc1cc(C(=O)NC2CCN(C)CC2)ccc1Nc1ncc2c(n1)N(C1CCCC1)CC(F)(F)C(=O)N2C`, the Potency entry was “inactive”.
As to `CC(=O)Oc1ccc(C2(c3ccc(OC(C)=O)cc3)Oc3ccccc3NC2=O)cc1`, the Potency entry is “inactive”.
Still for that read-out and setting: with `N#CCCOCCC#N` the entry was “inactive”.
The same measure, in the same setting: with `COc1cc([C@@H]2c3cc4c(cc3[C@@H](O[C@@H]3O[C@@H]5CO[C@@H](C)O[C@H]5[C@H](O)[C@H]3O)[C@H]3COC(=O)[C@H]23)OCO4)cc(OC)c1O` the entry was “inactive”; with `CCN(CC)CCNC(=O)c1c(C)[nH]c(/C=C2\C(=O)Nc3ccc(F)cc32)c1C`, “inactive”.
`CC(=O)CCc1ccc(OC(C)=O)cc1`: the Potency entry was “inactive”.
For `COC(=O)CC(C)CCC=C(C)C` (stereo not given), the Potency result is “inactive”.
On the same count and under the same terms, with `O=[N+]([O-])c1ccc2ncccc2c1` the entry was “inactive”; with `CS(C)=O`, “inactive”.
Consider `CCN(CC)c1ccc2c(c1)Oc1cc(N(CC)CC)ccc1C21OC(=O)c2ccccc21`, for which the Potency entry was “inactive”.
Still for that read-out and setting: with `COc1cc2nc(N3CCN(C(=O)C4COc5ccccc5O4)CC3)nc(N)c2cc1OC` (stereo not given) the entry was “inactive”; with `O=C(Cl)c1ccc(Cl)cc1Cl`, “inactive”; with `CN(C/C=C/c1ccccc1)Cc1cccc2ccccc12`, “inactive”.
Regarding `CC1(C)CCC[C@]2(C)[C@H]3CC(=O)O[C@]3(C)CC[C@@H]12`, the Potency entry was “inactive”.
Same read-out and setting: with `CCCCCCCCCCCCCCCCC(C(=O)O)C(O)(CC(=O)O)C(=O)O` (stereo not given) the entry was “inactive”; with `c1ccc(-c2ccc(C(c3ccccc3)n3ccnc3)cc2)cc1` (stereo not given), “inactive”.
On the same count and under the same terms, with `CS(=O)(=O)CCNCc1ccc(-c2ccc3ncnc(Nc4ccc(OCc5cccc(F)c5)c(Cl)c4)c3c2)o1` the entry was “inactive”; with `O=C(Nc1ccc(S(=O)(=O)N2CCOCC2)cc1)c1cc(Cl)ccc1NS(=O)(=O)c1ccc(Cl)s1`, “inactive”.
Same read-out and setting: the same measure for `CCCCO`: “inactive”; for `CC(CC=O)c1ccccc1` (stereo not given): “inactive”.
Regarding `Oc1c(I)cc(Cl)c2cccnc12`, the Potency entry is “inactive”.
Same read-out and setting: with `CCN(Cc1cccc(S(=O)(=O)O)c1)c1ccc(C(=C2C=CC(=[N+](CC)Cc3cccc(S(=O)(=O)O)c3)C=C2)c2ccccc2S(=O)(=O)[O-])cc1` the entry was “inactive”; with `C[C@@H](N)C(=O)O`, “inactive”; with `CC(C)=CCNc1ncnc2c1ncn2[C@@H]1O[C@H](CO)[C@@H](O)[C@H]1O`, “inactive”.
Same read-out and setting: the same measure for `C[C@H]1[C@H](NC(=O)/C(=N/OC(C)(C)C(=O)O)c2csc(N)n2)C(=O)N1S(=O)(=O)O` (stereo in doubt): “inactive”.
Same read-out and setting: with `O=C(Oc1ccccc1)c1ccc2ccccc2c1O` the entry was “inactive”; with `O=C=NC1CCC(CC2CCC(N=C=O)CC2)CC1` (stereo not given), “inactive”; with `CCCCCCCCCCCCCCCCCC[N+](C)(C)Cc1ccccc1`, “inactive”.
On to `CCCCC(CC)CNC(=O)CC(C)OC(=O)CCC(=O)O` (stereo not given), for which the Potency result was “inactive”.
Same read-out and setting: with `O=C(Nc1ccc(C(=O)O)c(O)c1)c1ccccc1` the entry was “inactive”.
Turning to `O=C(C(=O)c1ccc(Br)cc1)c1ccc(Br)cc1`, the activation was -9.98% [at 13.5 µM].
`Cc1cc(-c2ccc(N=Nc3cc(S(=O)(=O)O)c4ccccc4c3N)c(C)c2)ccc1N=Nc1cc(S(=O)(=O)O)c2ccccc2c1N`: the Potency result is “inactive”.
On the same count and under the same terms, with `O=C(c1ccc(O)cc1)c1ccc(O)c(O)c1O` the entry was “inactive”; with `CCCCCCCCCCCCOCCOCCOCCOCCOCCOCCOCCOCCOCCO`, “inactive”; with `CCCCCCCCCCCCCCC[C@H](O)[C@@H](N)CO`, “inactive”.
The same measure, in the same setting: with `CCOC(=O)C1=C[C@]2(CC)CCCN3CCc4c(n1c1ccccc41)[C@@H]32` the entry was “inactive”; with `Nc1ccc(N=Nc2ccccc2)c(N)c1`, “inactive”; with `Fc1ccccc1[C@@H](F)COC1CCC(Nc2ncnc3[nH]ncc23)CC1` (stereo not given in full), “inactive”.
The same measure, in the same setting: the same measure for `CC(C)=CCC[C@](C)(O)[C@@H]1CC=C(C)CC1`: “inactive”; for `CC(C)(c1ccccc1)c1ccccc1`: “inactive”.

These data come from PubChem BioAssay (Tox21).
